Screens: PubChem, National Center for Advancing Translational Sciences (NCATS)
D1 antagonist: blocks dopamine activation of the human D1 receptor | HEK293 TREx D1 cells, calcium flux, dopamine EC80; active compounds read low | AID 504652 | 3.2% of 360,000 active | activity change, negative = inhibition, % at 10 µM | P21728; in the data active = activity change below about -30%; note: % is set by controls: 0 for no effect and ±100 for the full control effect
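Inducible Hek293 Trex D1 cells (tetracycline, overnight, 30 C). Calcium dye 30–90 min RT. Antagonist mode: EC80 dopamine added after 180 s compound read.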
D1 agonist: human D1 receptor agonism; HEK293 T-REx D1 cells, calcium flux, agonist mode; activation, % at 2 µM; 1% of 360,000 active; in the data active = activation above about 30%; note: 0% is about no effect
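Agonism was scored from calcium flux recorded over 180 s (1 read/s) after pintool compound addition, following a 10-cycle baseline. Cells were inducible force-coupled HEK293 TREx D1, plated overnight at 30 C and loaded with no-wash calcium dye.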
D1 potentiator: enhances dopamine response at the human D1 receptor; P21728; HEK293 TREx D1 cells, calcium flux, dopamine EC20 potentiation; potentiation, % at 10 µM; 0.036% of 360,000 active; in the data active = potentiation above about 30%; note: 0% is about no effect
DRD3 antagonist: D3 dopamine receptor (human) antagonism; D3R cells, DiscoveRx beta-arrestin luminescence, antagonist mode; active compounds read low; max response, negative = inhibition, %; 2.5% of 360,000 active; AID 652054; in the data active = max response below about -50%; inconclusive = no clear call, values can overlap the other calls; note: % is set by controls: 0 for no effect and ±100 for the full control effect
Target sequence (P35462 whole entry, looked up): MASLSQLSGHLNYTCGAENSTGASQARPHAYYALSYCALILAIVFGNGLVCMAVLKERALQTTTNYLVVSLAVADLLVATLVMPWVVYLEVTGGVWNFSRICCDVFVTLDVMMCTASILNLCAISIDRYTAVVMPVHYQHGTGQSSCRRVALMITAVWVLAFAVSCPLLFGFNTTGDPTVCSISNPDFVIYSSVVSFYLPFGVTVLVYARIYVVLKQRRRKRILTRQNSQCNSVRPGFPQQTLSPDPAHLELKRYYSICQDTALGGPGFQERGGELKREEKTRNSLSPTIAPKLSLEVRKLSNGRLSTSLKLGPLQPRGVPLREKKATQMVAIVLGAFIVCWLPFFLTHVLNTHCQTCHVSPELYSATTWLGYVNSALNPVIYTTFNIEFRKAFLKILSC
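Cells plated overnight at 1500 cells/well, then exposed to library compounds with dopamine controls for 90 minutes at 37 degrees C. DiscoveRx reagent added for 30–60 minutes at room temperature; luminescence read, quantitative HTS format.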
D3 ag: activates the human D3 dopamine receptor. P35462. D3R DiscoveRx beta-arrestin cells, luminescence, 90 min. max activation, %. 0.58% of 410,000 active. AID 652048; in the data active = max activation above about 30%; note: 0% is about no effect
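Agonist mode: compounds and dopamine controls were applied to plated cells for 90 min at 37 degrees C after an overnight attachment at 1500 cells/well. Luminescent read-out followed 30 - 60 minutes at room temperature with DiscoveRx detection reagent.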
* marks the source's active call; other numbers are inactive results; ? = inconclusive; . = no result given. Rows were chosen to be rich in hits. Some 6% of all compounds tested hit in one or more screens of this group.

SMILES	D1 antagonist	D1 agonist	D1 potentiator	DRD3 antagonist	D3 ag
CC(C)C(=O)Nc1ccc(Sc2ccc(F)cc2)cc1	-50*	11	-10	40	6
COc1ccc(C2CC(Cn3cc(C#N)c(=O)n(C)c3=O)ON2C)cc1 (centres undefined)	-34*	0	-8	-11	-2
Fc1ccc(-n2cc(CNCCc3cccnc3)c(-c3ccccc3Cl)n2)cc1	-4	61*	12	-70*	-4
CCOc1ccc(CNS(=O)(=O)c2ccc3c(c2)CCCN3C(C)=O)cc1OC	-5	7	-3	.	9
NC(=O)CC(NC(=O)Cc1cccc2ccccc12)c1ccc(NCC2CC2)c([N+](=O)[O-])c1 (centres undefined)	-3	4	4	?	-14
Cc1c(C)n(Cc2ccccc2)c2ccc(C(=O)N3CCN(c4ccc(F)cc4)CC3)cc12	-74*	1	2	.	4
S=C(Nc1ccc(Cl)c(Cl)c1)NC1CCCCC1	-41*	29	-4	45	-9
CCOC(=O)N1C(=O)[C@@](c2ccc(Cl)cc2)(C(C)C)N1C(=O)OCC	-13	3	-1	-51*	-25
Oc1c(C(c2ccccc2Cl)N2CCCC2)sc2nc(-c3ccco3)nn12 (centres undefined)	.	3	-2	.	1
O=C(NCc1ccc(F)cc1)c1cc(C2CCCCN2S(=O)(=O)Cc2ccccc2)on1 (centres undefined)	.	.	.	-99*	-16
COc1ccc(OC)c(S(=O)(=O)N2CCC(n3c(C)nc4cccnc43)CC2)c1	-13	2	-1	.	-1
COc1ccc(OC)c(NC(=O)CCN2CCN(c3ccccc3)CC2)c1	2	3	6	-53*	30*
COCCn1c(/C=C/c2ccccc2)nc2ccccc21	-34*	-1	-3	2	-2
CCCCn1cc(S(=O)(=O)c2ccc(Cl)cc2)c(=O)c2cc(F)c(N3CCCC(C)C3)cc21 (centres undefined)	5	7	1	.	5
CC(=O)c1cccc(NC(=S)NC(=O)Cc2ccccc2)c1	-5	20	-4	-5	-5
CCS(=O)(=O)c1ncc(Cl)c(C(=O)Nc2c(C(=O)Nc3cccc(C)c3)oc3ccccc23)n1	-8	3	0	.	6
CC(C)CC(=O)Nc1c(C(=O)N2CCN(c3ccccc3F)CC2)oc2ccccc12	13	-1	-2	.	-13
N#Cc1nc(-c2ccc(OCc3ccccc3)cc2)oc1N1CCOCC1	1	2	-2	-5	31*
COC(=O)c1c(NC(=O)CN2C(=O)C(=O)N(C(C)C)C2=O)sc(C)c1C	-37*	0	-3	11	-5
CCCSc1oc(-c2ccco2)nc1S(=O)(=O)c1ccc(C)cc1	0	3	-7	0	4
CCOc1cc(CNC(=O)c2ccc3nc(C(C)C)oc3c2)cc(OCC)c1OCC	11	1	4	.	1
Nc1nc(N)nc(-c2cc(O)ccc2O)n1	.	1	2	7	18
COc1ccc(-n2c(=O)c3c4c(sc3n(Cc3ccc(F)cc3)c2=O)CCCC4)c(OC)c1	-7	3	-1	.	3
COc1ccc(CCNC(=O)Cc2c(Cl)cccc2Cl)cc1	-36*	2	2	-3	-3
OC(c1ccccc1)(c1ccccc1)C1CCN(CCCOc2ccc3c(c2)CCCC3)CC1	.	.	.	-17	5
SMILES	D1 antagonist	D1 agonist	D1 potentiator	DRD3 antagonist	D3 ag
O=C(NCc1ccco1)Nc1ccc2nsnc2c1	1	1	0	-59*	0
COc1ccc(OCC(O)Cn2c(=N)n(Cc3ccccc3)c3ccccc32)cc1 (centres undefined)	-46*	48*	-20	-13	2
CCc1nc(-c2cc(S(=O)(=O)N3CCN(c4ccccc4F)CC3)ccc2OC)no1	5	7	-5	.	2
CCCN(CCO)Cc1ccc(Br)cc1	-13	0	-8	-12	-12
CCOC(=O)c1c(S(=O)(=O)N2CCCC(C(=O)N3CCN(c4cc(C)ccc4C)CC3)C2)c(C)n(C)c1C (centres undefined)	10	2	0	.	-3
NC(=O)c1ccc(NC(=O)COC(=O)CCC(=O)c2ccc(Cl)cc2)cc1	-31*	2	-7	10	0
CC(C)Oc1ccc(C(=O)Nc2cc(S(=O)(=O)N3CCOCC3)ccc2N2CCOCC2)cc1	-40*	1	-1	-3	-3
